In PubChem BioAssay AID1159580 (chemical genetic matrix, 2015):
Screen size: about 5,500 compounds; about 2,000 (36%) were called active. Another 18% or so got no clear call; they are omitted. Cut-off read from the data, not from the text of the source: active = normalized growth mostly below about 0.91 (no sharp cut-off); inconclusive = no clear call, values can overlap the other calls; inactive = mostly above about 0.92. Some of the results follow.

Assay: chemical genetic growth profiling, strain panel (AID 1159580);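 note: tested at 20 µM; growth read once vehicle control cultures reached saturation at 30 °C; 1 = growth at the plate median or of vehicle wells; lower values mean less growth of the strain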
Settings: S. cerevisiae deletion strains, growth OD

Measured: normalized growth

CC(C)NC[C@H](O)COc1cccc2[nH]ccc12
inactive: locus YAL013W, strain DEP1, hits give low values 0.999 | locus YAL040C, strain CLN3, hits give low values 0.984 | locus YCL061C, strain MRC1 (second series), hits give low values 1.01 | locus YDR363W, strain ESC2, hits give low values 0.994 | locus YER002W, strain NOP16, hits give low values 0.969 | locus YNL153C, strain GIM3, hits give low values 1.01 | locus YNL175C, strain NOP13, hits give low values 1.01 | locus YNL197C, strain WHI3, hits give low values 1.01 | locus YNL224C, strain SQS1, hits give low values 1.01 | locus YNL322C, strain KRE1, hits give low values 0.999 | locus YOR083W, strain WHI5 (second series), hits give low values 1.05 | locus YPL241C, strain CIN2, hits give low values 1
